# Pf Dd2 growth = blocks in vitro growth of P. falciparum Dd2; P. falciparum Dd2 growth, SYBR Green, 72 h; AID 1347417; 120,000 compounds, 4.3% hits; Potency, µM (top dose mostly 28.9 µM), inactives show top-dose activity, negative = inhibition, actives largely listed as inhibitors; active means well fitted inhibition curve with a large enough effect;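 further: plate controls were DMSO vehicle for no effect and reference drug for full effect; nearly all actives have a fitted effect of over 65% in size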
#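 Readout: SYBR Green fluorescence, 485 nm excitation, 535 nm emission, after ~16 h lysis at 37C. Before that, Dd2-infected red cells (2.5% hematocrit) grew 72 h with compound, 29 uM top final concentration.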
# The depositor's hits bear a star; i = inactive; [ ] = dose if it differs, or a comment. Only a selection was taken, and hits are over-represented in it overall. Potency means the concentration at half of the fitted maximal effect.
SMILES,Pf Dd2 growth
COc1ccc(NC(=O)CCCSc2nc(-c3ccco3)cc(C(F)(F)F)n2)cc1,85.4%
O=C(Nc1ccc(Cl)cc1F)c1cc(S(=O)(=O)NC2CCCCCC2)ccc1F,i
CCOc1ccc(CN2C(=O)c3ccccc3Sc3ccc(C(=O)O)cc32)cc1,93.1%
CC1=NS(=O)(=O)N(C)C=C1C(=O)OCc1nc(Cc2cccc(C)c2)no1,15.6%
Cc1ccc(C(=O)Nc2ccc(F)cc2)cc1S(=O)(=O)N1CCCCCC1,-37.4%
CCc1nc2c(c(-c3ccc(Cl)cc3)n1)CN(C(=O)C1CC1)CC2,-8.2%[44.1 µM]
COCCn1cc(CN2CCN(c3cccc(OC)c3)CC2)ccc1=O,7.0%
CN(C(=O)c1cc(COc2ccc3c(c2)OCO3)[nH]n1)C1CCOC1 (configuration not stated),-11.2%
O=C(Cc1c[nH]c2ncc(-c3ccccc3)cc12)Nc1cccnc1,-29.0%[44.1 µM]
CN1C(=O)c2cccn2CC1CNS(=O)(=O)c1ccc(F)cc1 (configuration not stated),4.8%
C=CCN(C)C(=O)C[C@@H]1c2nc(NC(=O)c3ccco3)sc2C[C@@H]2[C@](C)(CO)[C@H](O)CC[C@]21C,i
Cc1ccc(-c2nnc(Nc3cccc(C(F)(F)F)c3)c3ccccc23)cc1S(=O)(=O)N1CCOCC1,10µM*
CCCOC(=O)N1CCCC2(CCC(=O)N(Cc3ccccc3)C2)C1 (configuration not stated),0.0%
CN(C)c1nc(-c2ccncc2)nc2c1CCN(C(=O)c1cc(=O)[nH]c(=O)[nH]1)C2,-10.4%
CCOC(=O)c1cc(-c2ccc(C)cc2)n(CC(=O)Nc2cccc(C(C)=O)c2)c1C,i
O=C(N[C@H](c1ccccn1)C1CC(O)C1)C1(c2ccc(Cl)cc2)CCC1 (some centres not stated),-24.6%
COCCCNC(=O)c1c(OCC2CC2)cc(=O)n2c1CCCCC2,45.6%
O=C(NC1CCN(c2cc(-c3ccc(Cl)cc3)[nH]n2)C1)c1ccccc1F (configuration not stated),i
CN(C)CCN1CCC(N2CCN(C(=O)c3ccnn3C)CC2)C1=O (configuration not stated),-24.5%
COc1ccc(C(=O)N2CCOCC3(CN(Cc4cc(F)cc(F)c4)C3)C2)cc1,17.5%[44.1 µM]
O=C(c1cc(-c2cccnc2)nc2ccccc12)N1CCCC2(CCOC2)C1 (configuration not stated),-6.4%
COCc1nc(C2CCN(C(=O)C3CC3)C2)no1 (configuration not stated),-2.9%
Cc1ccc(Cn2cc(S(=O)(=O)c3cccc(C)c3)c(=O)c3cc(F)c(N4CCOCC4)cc32)cc1,10µM*
CCN1C(=O)Cc2ccccc2C1C(=O)N(C)Cc1ccco1 (configuration not stated),-13.5%
CCOC(=O)c1c(-c2ccc(OC)c(OC)c2)csc1NC(=O)c1ccc(F)cc1,6.0%
SMILES,Pf Dd2 growth
Cc1cc(C)c(NC(=O)Cn2cccc2-c2nc(-c3ccc(F)cc3)no2)c(C)c1,95.2%
CN(C)CCCn1ccnc1C1CCCN(S(=O)(=O)N2CCCC2)C1 (configuration not stated),-3.5%
O=C(Cc1ccc(OC(F)(F)F)cc1)N1CCC([C@@H]2CNC[C@H]2CO)CC1,-17.2%
O=C1CCCCCN1CCC(=O)N1CCOC(CCCc2ccccc2)C1 (configuration not stated),-18.8%
COc1ccc(-c2cc(OC(=O)c3ccc(F)cc3)c3c(C)oc(C)c3c(=O)c2)cc1OC,10µM*
Cc1cccc(OCC2(CNC(=O)C3CCCC3)C[C@@H](O)[C@@H](O)C2)n1 (some centres not stated),i
Cn1nnnc1C1CCCN(C(=O)C2CCCC2)C1 (configuration not stated),-4.3%
O=C(NCc1ccc(F)cc1)c1cnc2c(c1)N([S+](=O)([O-])c1cccnc1)CCC2,-17.7%[44.1 µM]
COc1ccccc1Nc1sc(C(=O)c2ccc(F)cc2)c(N)c1S(=O)(=O)c1ccc(C)cc1,-28.7%
O=C1Nc2c(c(=O)[nH]c(=O)n2-c2ccc(F)cc2)C1(NS(=O)(=O)c1ccc(Cl)cc1)C(F)(F)F (configuration not stated),36.7%
CC(=O)Nc1ccc(C2(C(=O)N3CCCCCC3)CCC2)cc1,-21.4%
CC(C)NC(=O)c1nc(-c2cc(Cl)cc(Cl)c2)c2ccccn12,-14.4%
CCOc1ccc(Nc2c(S(=O)(=O)c3ccc(C)cc3)cnc3cc(OC)c(OC)cc23)cc1,-27.9%
O=C(NCCOc1ccccc1)c1cnc2n1CCN(Cc1ccc3[nH]ccc3c1)CC2,12.6µM*
COc1cccc(N2CCN(C(=O)CN3CCSc4ccc(S(=O)(=O)N(C)C)cc43)CC2)c1,11.2µM*
NC(Cc1ccccc1)C(=O)N1CCC2(CC1)CN(C(=O)c1ccc(Cl)cc1)CCO2 (configuration not stated),0.631µM*
CCOc1ccc(NC(=O)N(Cc2cn(CC)c3ccccc23)C2CCCCCC2)cc1,10µM*
O=C(NCc1ccccc1-n1cncn1)C12CNCC1CNC2 (configuration not stated),-1.6%
O=C1NCc2ccccc2CC12CCCN(Cc1c(Cl)cncc1Cl)C2 (configuration not stated),-24.1%
OCc1cc(CC2(NCC3CC3)COC2)no1,2.2%[44.1 µM]
O=C(Cc1ccc(F)cc1)N1CCC(c2nn(-c3ccc(Cl)cc3)c(=O)[nH]2)CC1,i
Cc1ccccc1S(=O)(=O)N1CCC(CCC(=O)N(C)Cc2cccnc2)CC1,-17.6%
CNc1ccc(C(=O)N2CCC3(CCCNC3)C2)cc1 (configuration not stated),-15.4%
CCN(CC)CCNC(=O)c1ccc2c(=O)n3nc(Nc4cccc(Cl)c4C)sc3nc2c1,5.62µM*
COc1ccc(OC)c(NC(=O)C2CCCCC(=O)N2)c1 (configuration not stated),-13.3%
SMILES,Pf Dd2 growth
CNC(=O)C(C)Cn1ccnc1-c1cccc(CN(C)C)c1 (configuration not stated),-1.4%
COc1ccc(-c2nc3c(c(SCC(=O)Nc4ccccc4OC)n2)Cc2cccc(C)c2O3)cc1,11.2µM*
CCn1c2ccc(F)cc2c2nnc(SCCN3CCCCC3)nc21,12.6µM*
Cc1c(C)n(Cc2ccccc2)c2ccc(C(=O)NCc3ccco3)cc12,7.08µM*
COc1ccc2nc(C[C@@H]3C[C@@H](C(C)C)[C@H](CNC4CCCCC4)C=C3C)[nH]c2c1,2.82µM*
COc1ccc(CNC(=O)[C@H]2O[C@H](CCN3CCN(c4ccccc4OC)CC3)CC[C@@H]2O)cc1,i
COC(=O)c1nnn(-c2cccc(C)c2)c1C(=O)OC,6.1%
Cc1ccc(-c2cnc([C@@H]3COCCN3CC3CC3)[nH]2)cc1,i
O=C(c1ccncc1)N1CCC(n2c(=O)[nH]c3ccccc32)CC1,8.6%[44.1 µM]
O=C(c1nc(-c2ccc(Cl)cc2)c2ccccn12)N1CCCC1,11.2µM*
COc1ccc(OC(=O)CSc2nnc(-c3ccc(F)cc3)o2)cc1,14.3%
CCn1ncc(C(=O)N2C[C@@H](COC)[C@H](c3nc(C4CC4)no3)C2)c1C,26.3%
COC(=O)[C@H](Cc1ccc(OC)cc1)NC(=O)[C@@H]1CN(S(C)(=O)=O)CCN1S(=O)(=O)c1ccccc1,20.5%
Cc1ccc(CSc2cn(CC(=O)N3CCCCC3)c3ccccc23)cc1,-18.7%
COCCNC(=O)c1c(C)noc1-c1cc(OC)c(OC)c(OC)c1,-8.8%
CCN(Cc1ccccc1)C(=O)c1cc2c(N3CCCC3)nc(C)cn2n1,i
